This passage reports Potency, activity, negative = inhibition and activity change, negative = inhibition results from PubChem BioAssay (Tox21).

The target in assay [1] is Acetylcholinesterase (Homo sapiens) (UniProt P22303). Kind of assay: Acetylcholinesterase (AChE) small molecule antagonists: colormetric cell-based qHTS assay (AID 1347395). Also: nearly all actives have a fitted effect of over 30% in size. A digest of the protocol:
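In this cell-based qHTS, attached SH-SY5Y cells were treated with test chemicals for 30 min, after which acetylthiocholine hydrolysis was followed by DTNB colour development over 90 min at 37 C.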
(qHTS replaces the single test concentration by a dilution series.)

For assay [2] the target is unchanged. As to the kind of experiment: Acetylcholinesterase (AChE) small molecule antagonists: enzyme-based qHTS assay (AID 1347397). Also: nearly all actives have a fitted effect of over 55% in size. Also: potency is read from the fitted curve at half-maximal effect. Particulars: Potency: AChE enzyme activity inhibition; outcome: AChE enzyme activity inhibition. A digest of the protocol: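 Compound or DMSO vehicle was pin-transferred onto recombinant human AChE (50 mU/mL as dispensed) and left 30 min at room temperature. Acetylthiocholine with DTNB then started the reaction, read colorimetrically 10 min later.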

The target is the same in assay [3]. As to the kind of experiment: Acetylcholinesterase (AChE) small molecule antagonists: fluorescence cell-based qHTS assay (AID 1347398). Also: nearly all actives have a fitted effect of over 50% in size. Also: potency is read from the fitted curve at half-maximal effect. Particulars: Potency: AChE activity; outcome: AChE activity. A digest of the protocol:
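Using neuroblastoma SH-SY5Y cells as the enzyme source, test chemicals are preincubated 30 min at 37 C; AChE-driven acetylthiocholine cleavage is then quantified by thiocholine-dependent Thiolite Green fluorescence after 40 min at room temperature.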

Assay [4] shares this target. As to the kind of experiment: Acetylcholinesterase (AChE) small molecule antagonists: enzyme-based qHTS assay with human liver microsomes (AID 1347399). Also: nearly all actives have a fitted effect of over 60% in size. Particulars: Potency: qHTS inhibition; outcome: qHTS inhibition. The method, boiled down:
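Recombinant human AChE (50 mU/mL in the enzyme mix) and human liver microsomes (0.25 mg/mL final) were preincubated with compound and NADPH (0.25 mg/mL final) for 30 min at 37 C. Acetylthiocholine/DTNB was then added; thiocholine was read colorimetrically after 10 min at room temperature.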

Unmarked numbers belong to inactive results. Inconclusive results are not listed. The source made the active and inactive calls. Calls follow the shape of the full dose curve.
% is scaled to controls: 0 for no effect and ±100 for the full control effect.

Chain of Acetylcholinesterase (Homo sapiens) (P22303 whole entry, looked up): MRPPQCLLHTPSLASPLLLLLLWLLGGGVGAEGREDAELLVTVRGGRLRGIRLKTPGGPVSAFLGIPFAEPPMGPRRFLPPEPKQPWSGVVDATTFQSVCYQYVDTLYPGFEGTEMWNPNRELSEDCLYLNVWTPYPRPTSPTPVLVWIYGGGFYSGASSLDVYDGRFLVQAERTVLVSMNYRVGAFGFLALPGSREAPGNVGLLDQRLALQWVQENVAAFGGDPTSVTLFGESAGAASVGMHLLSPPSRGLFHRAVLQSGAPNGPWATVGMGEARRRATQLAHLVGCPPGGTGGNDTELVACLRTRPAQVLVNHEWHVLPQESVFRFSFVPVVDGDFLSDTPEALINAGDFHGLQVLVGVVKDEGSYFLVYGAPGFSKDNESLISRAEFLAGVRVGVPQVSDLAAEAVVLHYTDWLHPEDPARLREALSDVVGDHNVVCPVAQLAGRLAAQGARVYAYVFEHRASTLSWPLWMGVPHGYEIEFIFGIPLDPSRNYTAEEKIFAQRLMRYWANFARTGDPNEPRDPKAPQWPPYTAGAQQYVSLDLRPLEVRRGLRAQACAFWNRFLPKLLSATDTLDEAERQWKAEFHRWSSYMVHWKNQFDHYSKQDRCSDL

On to `C=C(C)C(=O)OCC(O)CO` (stereo not given), for which the Potency result in assay [1], in assay [2], in assay [3] and in assay [4] was “inactive” each time.

`CCCCCCCCCCCC(=O)N(CC)CC`: the Potency entry in assay [1], in assay [2], in assay [3] and in assay [4] was “inactive” each time.

`FC(F)(F)/C(=N\OCC1OCCO1)c1ccc(Cl)cc1`: the Potency result in assay [1], in assay [2], in assay [3] and in assay [4] was “inactive” in each case.

As to `COc1ccc(COC(C)=O)cc1`, the Potency entry in assay [1], in assay [2], in assay [3] and in assay [4] was “inactive” each time.

For `CCN[C@H]1C[C@H](C)S(=O)(=O)c2sc(S(N)(=O)=O)cc21`, the Potency entry in assay [1], in assay [2], in assay [3] and in assay [4] was “inactive” throughout.

As to `O=C(O)Cn1c(C(=O)Nc2nc(-c3ccccc3Cl)cs2)cc2ccccc21`, the Potency entry in assay [1], in assay [2], in assay [3] and in assay [4] was “inactive” throughout.

For the compound `CCCCCC(C)O` (stereo not given), the Potency result in assay [1], in assay [2], in assay [3] and in assay [4] was “inactive” each time.

For the compound `COc1ccc(CCO)cc1`, the Potency result in assay [1], in assay [2], in assay [3] and in assay [4] was “inactive” in each case.

For `Cc1ccc(C(=O)c2ccc(CC(=O)O)n2C)cc1`, the Potency result in assay [1], in assay [2], in assay [3] and in assay [4] was “inactive” throughout.

For `CC(C)S`, the Potency entry in assay [1], in assay [2], in assay [3] and in assay [4] was “inactive” each time.

As to `N#Cc1cc(NC(=O)C(=O)O)c(Cl)c(NC(=O)C(=O)O)c1`, the Potency entry in assay [1], in assay [2], in assay [3] and in assay [4] was “inactive” in each case.

Consider `CCCCCCCCCCCCN1CCCC1=O`, for which the Potency entry in assay [1], in assay [2], in assay [3] and in assay [4] was “inactive” each time.

In the case of `C[C@]12C(=O)OC(=O)[C@H]1[C@H]1C=C[C@@H]2C1`, the Potency result in assay [1], in assay [2], in assay [3] and in assay [4] was “inactive” throughout.

With `C#C[C@]1(O)CC[C@H]2[C@@H]3CCC4=CC(=O)CC[C@@H]4[C@H]3CC[C@@]21CC`, the Potency result in assay [1], in assay [2], in assay [3] and in assay [4] was “inactive” each time.

Consider `C/C=C/c1ccc(OC)cc1`, for which the Potency entry in assay [1], in assay [2], in assay [3] and in assay [4] was “inactive” throughout.

Turning to `C[Si](C)(C)O[Si](C)(C)O[Si](C)(C)C`, the Potency entry in assay [1], in assay [2], in assay [3] and in assay [4] was “inactive” throughout.

`CCCCCCCCCCOS(=O)(=O)O`: the Potency entry in assay [1], in assay [2], in assay [3] and in assay [4] was “inactive” each time.

As for `O=S(=O)(O)c1ccc(N=Nc2c(O)ccc3cc(S(=O)(=O)O)ccc23)cc1`, the Potency entry in assay [1], in assay [2], in assay [3] and in assay [4] was “inactive” in each case.

As to `CC(C)=CC1CC(C)CCO1` (stereo not given), the Potency result in assay [1], in assay [2], in assay [3] and in assay [4] was “inactive” throughout.

As to `CC(C)C[C@H](NC(=O)[C@H](CCc1ccccc1)NC(=O)CN1CCOCC1)C(=O)N[C@@H](Cc1ccccc1)C(=O)N[C@@H](CC(C)C)C(=O)[C@@]1(C)CO1`, the Potency entry in assay [1], in assay [2], in assay [3] and in assay [4] was “inactive” in each case.

As for `CCN(CC)c1ccc2c(C)cc(=O)oc2c1`, the Potency entry in assay [1], in assay [2], in assay [3] and in assay [4] was “inactive” each time.

For the compound `CCCCCC[C@@H](CCC)C(=O)O`, the Potency result in assay [1], in assay [2], in assay [3] and in assay [4] was “inactive” throughout.

Turning to `CCCCOC(=O)CCC(C)=O`, the Potency entry in assay [1], in assay [2], in assay [3] and in assay [4] was “inactive” each time.

In the case of `CCCCCCCCOC(C)=O`, the Potency result in assay [1], in assay [2], in assay [3] and in assay [4] was “inactive” throughout.

In the case of `OCCN1CCNCC1`, the Potency entry in assay [1], in assay [2], in assay [3] and in assay [4] was “inactive” each time.

Consider `CC(=O)OC(C)OC(C)=O`, for which the Potency result in assay [1], in assay [2], in assay [3] and in assay [4] was “inactive” each time.

Turning to `CC1(C)O[C@@H]2C[C@H]3[C@@H]4C[C@H](F)C5=CC(=O)CC[C@]5(C)[C@H]4[C@@H](O)C[C@]3(C)[C@]2(C(=O)CO)O1`, the Potency result in assay [1], in assay [2], in assay [3] and in assay [4] was “inactive” each time.

For `C=C(C)C(=O)OCCCCCCOC(=O)C(=C)C`, the Potency result in assay [1], in assay [2], in assay [3] and in assay [4] was “inactive” in each case.

As to `CC1CC(O)CC(C)(C)C1` (stereo not given), the Potency result in assay [1], in assay [2], in assay [3] and in assay [4] was “inactive” throughout.

In the case of `CCN(CC)CC1CCCCN1CC(=O)N1c2ccccc2C(=O)Nc2cccnc21` (stereo not given), the Potency entry in assay [1], in assay [2], in assay [3] and in assay [4] was “inactive” each time.

For `CCCCCCCO`, the Potency result in assay [1], in assay [2], in assay [3] and in assay [4] was “inactive” throughout.

On to `Oc1ccc2c(c1)CCC2`, for which the Potency result in assay [1], in assay [2], in assay [3] and in assay [4] was “inactive” each time.

In the case of `CCCCCCC(C)(C)S`, the Potency result in assay [1], in assay [2], in assay [3] and in assay [4] was “inactive” throughout.

Consider `O=C(O)CP(=O)(O)O`, for which the Potency result in assay [1], in assay [2], in assay [3] and in assay [4] was “inactive” each time.

For `CCCCOCCOCCOCCO`, the Potency entry in assay [1], in assay [2], in assay [3] and in assay [4] was “inactive” each time.

Take `CCOC(=O)c1c(C)n(C)c2ccc(O)cc12`: the Potency result in assay [1], in assay [2], in assay [3] and in assay [4] was “inactive” throughout.

Take `C=CCCCCCCCCOC(C)=O`: the Potency entry in assay [1], in assay [2], in assay [3] and in assay [4] was “inactive” in each case.

Consider `Nc1ccc2cc(S(=O)(=O)O)cc(O)c2c1`, for which the Potency entry in assay [1], in assay [2], in assay [3] and in assay [4] was “inactive” in each case.

Regarding `Nc1ccc(Oc2cccc(Oc3ccc(N)cc3)c2)cc1`, the Potency result in assay [1], in assay [2], in assay [3] and in assay [4] was “inactive” in each case.

Turning to `C#Cc1ccc(-c2ccccc2F)cc1`, the Potency entry in assay [1], in assay [2], in assay [3] and in assay [4] was “inactive” throughout.

Consider `Cc1nc2c([nH]1)c(=O)n(C)c(=O)n2Cc1ccco1`, for which the Potency result in assay [1], in assay [2], in assay [3] and in assay [4] was “inactive” in each case.

On to `CCCCCCCCCCCCc1ccccc1`, for which the Potency entry in assay [1], in assay [2], in assay [3] and in assay [4] was “inactive” in each case.

For the compound `Fc1ccccc1[C@@H](F)COC1CCC(Nc2ncnc3[nH]ncc23)CC1` (stereo not given in full), the Potency entry in assay [1], in assay [2], in assay [3] and in assay [4] was “inactive” throughout.

For `CCOC(=O)c1ccc(C)cc1`, the Potency result in assay [1], in assay [2], in assay [3] and in assay [4] was “inactive” in each case.

As for `CC(C)(C)NC[C@H](O)COc1cccc2c1CCCC2=O`, the Potency entry in assay [1], in assay [2], in assay [3] and in assay [4] was “inactive” in each case.

As to `COc1ccc(N)c([N+](=O)[O-])c1`, the Potency result in assay [1], in assay [2], in assay [3] and in assay [4] was “inactive” throughout.

Consider `CC(C)CCCCCOC(=O)CCCCC(=O)OCCCCCC(C)C`, for which the Potency entry in assay [1], in assay [2], in assay [3] and in assay [4] was “inactive” each time.

As to `COc1ccc(Br)c(C)c1`, the Potency entry in assay [1], in assay [2], in assay [3] and in assay [4] was “inactive” throughout.

As to `COc1cc(O)c(C(=O)c2ccccc2)cc1S(=O)(=O)O`, the Potency result in assay [1], in assay [2], in assay [3] and in assay [4] was “inactive” throughout.

With `CC(C#N)(CCC(=O)O)N=NC(C)(C#N)CCC(=O)O` (stereo not given), the Potency entry in assay [1], in assay [2], in assay [3] and in assay [4] was “inactive” in each case.

On to `CN1CCC[C@@H]1Cc1c[nH]c2ccc(CCS(=O)(=O)c3ccccc3)cc12`, for which the Potency result in assay [1], in assay [2], in assay [3] and in assay [4] was “inactive” throughout.

For `CCCOC(=O)CC`, the Potency entry in assay [1], in assay [2], in assay [3] and in assay [4] was “inactive” throughout.

Regarding `CCc1nc(N)nc(N)c1-c1ccc(Cl)cc1`, the Potency result in assay [1], in assay [2], in assay [3] and in assay [4] was “inactive” throughout.

Consider `CCCCOCC(C)OCC(C)O` (stereo not given), for which the Potency entry in assay [1] and in assay [4] was “inactive” each time. Moreover, the Potency in assay [2] is 57.8 µM (active); in assay [3] it was 29 µM (active).

As to `CNC(=O)Nc1ccc(Cl)c(Cl)c1`, the Potency result in assay [1], in assay [2], in assay [3] and in assay [4] was “inactive” each time.

Take `CN1CCN(c2c(F)cc3c(=O)c(C(=O)O)cn4c3c2OCN4C)CC1`: the activity, negative = inhibition in assay [1] was 1.67% [at 23.6 µM]. For the same compound, the activity change, negative = inhibition in assay [2] is 0.0377% [at 23.6 µM]; in assay [3], 5.01% [at 23.8 µM]; in assay [4] it was -0.167% [at 23.6 µM].

With `CSc1ccc(/C=C2/C(C)=C(CC(=O)O)c3cc(F)ccc32)cc1`, the Potency result in assay [1], in assay [2], in assay [3] and in assay [4] was “inactive” each time.

Regarding `CCCCCCCCCC`, the Potency entry in assay [1], in assay [2], in assay [3] and in assay [4] was “inactive” throughout.

Take `Nc1nc2ncc(CNc3ccc(C(=O)N[C@@H](CCC(=O)O)C(=O)O)cc3)nc2c(=O)[nH]1`: the Potency entry in assay [1], in assay [2], in assay [3] and in assay [4] was “inactive” throughout.

As to `CO/N=C(/C(=O)N[C@@H]1C(=O)N2C(C(=O)O)=C(COC(N)=O)CS[C@H]12)c1ccco1`, the Potency entry in assay [1], in assay [2], in assay [3] and in assay [4] was “inactive” in each case.
